# This excerpt belongs to a sample that is enriched for the strongest signals.
# Assays:
# Experiment in all cases: glycan array binding signal (z-score within array); higher = stronger binding
# Conditions in all cases: glycan notation: IUPAC condensed, linker removed
# [1] = biological target: Fuc(a1-2)Gal(b1-4)Glc
# In short: (§1)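 Columns mapping to the same glycan were averaged after glycan names were converted to IUPAC-condensed notation. The data come from 3228 arrays in the Consortium for Functional Glycomics database, limited to those with an available protein sequence. Binding is reported as a within-array Z-score averaged across arrays of one protein sequence and across linkers.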
# [2] = biological target: Fuc(a1-2)Gal(b1-4)[Fuc(a1-3)]GlcNAc(b1-3)Gal(b1-4)[Fuc(a1-3)]GlcNAc
# In short: as §1
# [3] = biological target: Fuc(a1-2)GlcNAc
# In short: as §1
# [4] = biological target: Fuc(a1-2)[GalNAc(b1-3)]Gal
# In short: as §1
# [5] = biological target: Fuc(a1-3)[Gal(b1-4)]GlcNAc(b1-4)Gal(b1-4)[Fuc(a1-3)]GlcNAc
# In short: as §1
# [6] = biological target: Fuc(b1-3)GlcNAc
# In short: as §1
# [7] = biological target: Gal(a1-3)Gal(b1-4)GlcNAc
# In short: as §1
# [8] = biological target: Gal(b1-3)[Fuc(a1-4)]GlcNAc
# In short: as §1
# [9] = biological target: Gal(b1-4)GalNAc(a1-3)[Fuc(a1-2)]Gal(b1-4)GlcNAc
# In short: as §1
# [10] = biological target: Gal(b1-4)Glc6S
# In short: as §1
# [11] = biological target: Gal(b1-4)GlcNAc(b1-2)Man(a1-3)[Gal(b1-4)GlcNAc(b1-2)Man(a1-6)]Man(b1-4)GlcNAc(b1-4)GlcNAc
# In short: as §1
# [12] = biological target: Gal(b1-4)GlcNAc(b1-6)[Gal(b1-3)]GalNAc
# In short: as §1
# [13] = biological target: Gal3S(b1-4)Glc
# In short: as §1
# [14] = biological target: Gal3S(b1-4)GlcNAc6S
# In short: as §1
# [15] = biological target: Gal3S6S(b1-4)GlcNAc6S
# In short: as §1
# [16] = biological target: Gal6S(b1-4)Glc6S
# In short: as §1
# [17] = biological target: GlcNAc(b1-3)Gal
# In short: as §1
# [18] = biological target: Neu5Ac(a2-3)Gal(b1-4)[Fuc(a1-3)]GlcNAc(b1-3)Gal
# In short: as §1
# [19] = biological target: Neu5Ac(a2-3)Gal(b1-4)[Fuc(a1-3)]GlcNAc(b1-3)Gal(b1-4)[Fuc(a1-3)]GlcNAc(b1-3)Gal(b1-4)[Fuc(a1-3)]GlcNAc
# In short: as §1
# [20] = biological target: Neu5Ac(a2-8)Neu5Ac(a2-8)Neu5Ac(a2-3)[GalNAc(b1-4)]Gal(b1-4)Glc
# In short: as §1
# [21] = biological target: Fuc(a1-2)Gal(b1-4)GlcNAc
# In short: as §1
# [22] = biological target: Fuc(a1-2)Gal(b1-4)GlcNAc(b1-3)Gal(b1-4)GlcNAc(b1-3)Gal(b1-4)GlcNAc
# In short: as §1
# [23] = biological target: Fuc(a1-3)GlcNAc
# In short: as §1
# [24] = biological target: Gal(a1-3)Gal(b1-4)[Fuc(a1-3)]GlcNAc
# In short: as §1
# [25] = biological target: Gal(b1-3)[Neu5Ac(a2-6)]GlcNAc(b1-4)Gal(b1-4)Glc
# In short: as §1
# [26] = biological target: Gal3S(b1-3)GalNAc
# In short: as §1
# [27] = biological target: Gal4S(b1-4)GlcNAc
# In short: as §1
# [28] = biological target: Gal6S(b1-4)Glc
# In short: as §1
# [29] = biological target: GalNAc(a1-3)Gal
# In short: as §1
# [30] = biological target: Neu5Ac(a2-3)Gal(b1-3)[Fuc(a1-4)]GlcNAc
# In short: as §1
# [31] = biological target: Neu5Ac(a2-3)Gal(b1-4)GlcNAc
# In short: as §1
# [32] = biological target: Neu5Ac(a2-8)Neu5Ac(a2-8)Neu5Ac(a2-3)Gal(b1-4)Glc
# In short: as §1
# [33] = biological target: Neu5Gc(a2-3)Gal(b1-3)[Fuc(a1-4)]GlcNAc
# In short: as §1
# [34] = biological target: Neu5Gc(a2-3)Gal(b1-4)GlcNAc
# In short: as §1
# [35] = biological target: Neu5Gc(a2-6)Gal(b1-4)GlcNAc
# In short: as §1
Binder,glycan array binding signal (z-score) [1],glycan array binding signal (z-score) [2],glycan array binding signal (z-score) [3],glycan array binding signal (z-score) [4],glycan array binding signal (z-score) [5],glycan array binding signal (z-score) [6],glycan array binding signal (z-score) [7],glycan array binding signal (z-score) [8],glycan array binding signal (z-score) [9],glycan array binding signal (z-score) [10],glycan array binding signal (z-score) [11],glycan array binding signal (z-score) [12],glycan array binding signal (z-score) [13],glycan array binding signal (z-score) [14],glycan array binding signal (z-score) [15],glycan array binding signal (z-score) [16],glycan array binding signal (z-score) [17],glycan array binding signal (z-score) [18],glycan array binding signal (z-score) [19],glycan array binding signal (z-score) [20],glycan array binding signal (z-score) [21],glycan array binding signal (z-score) [22],glycan array binding signal (z-score) [23],glycan array binding signal (z-score) [24],glycan array binding signal (z-score) [25],glycan array binding signal (z-score) [26],glycan array binding signal (z-score) [27],glycan array binding signal (z-score) [28],glycan array binding signal (z-score) [29],glycan array binding signal (z-score) [30],glycan array binding signal (z-score) [31],glycan array binding signal (z-score) [32],glycan array binding signal (z-score) [33],glycan array binding signal (z-score) [34],glycan array binding signal (z-score) [35]
"DCIR (Homo sapiens), Q9UMR7 (protein) MTSEITYAEVRFKNEFKSSGINTASSAASKERTAPHKSNTGFPKLLCASLLIFFLLLAISFFIAFVIFFQKYSQLLEKKTTKELVHTTLECVKKNMPVEETAWSCCPKNWKSFSSNCYFISTESASWQDSEKDCARMEAHLLVINTQEEQDFIFQNLQEESAYFVGLSDPEGQRHWQWVDQTPYNESSTFWHPREPSDPNERCVVLNFRKSPKRWGWNDVNCLGPQRSVCEMMKIHL",-0.479,-0.367,-0.484,-0.31,0.076,-0.551,0.183,-0.359,-0.129,0.19,4.96,-0.161,-0.426,5.68,7.43,4.52,-0.245,-0.071,-0.372,-0.052,,,,,,,,,,,,,,,
"RegIIIbeta (Mus musculus), P35230 (protein) MLPPTACSVMSWMLLSCLMLLSQVQGEDSLKNIPSARISCPKGSQAYGSYCYALFQIPQTWFDAELACQKRPGGHLVSVLNSAEASFLSSMVKRTGNSYQYTWIGLHDPTLGAEPNGGGWEWSNNDVMNYFNWERNPSTALDRAFCGSLSRASGFLKWRDMTCEVKLPYVCKFTG",-0.114,,,,,,,,,-0.119,,,,,,,,,0.086,,-0.116,0.15,-0.114,-0.098,-0.105,-0.124,0.188,-0.116,-0.109,-0.103,-0.071,-0.118,0.106,-0.116,-0.122

# — the supplement of paper PMC8728848
